From PubChem BioAssay come the findings set out here.

Results filed as inconclusive are left out. Active and inactive are the calls of the source.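 The calls were made as follows, unless noted: active = GFP signal, as percent of the solvent control, above the screen mean plus 3 SD, about 149; inconclusive = no reading because the compound's own fluorescence upset strain identification; inactive = the rest.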

The nature of assay [1]: yeast TOR pathway RPL19A-GFP modulators, primary screen, cell-based, S. cerevisiae, multiplex flow cytometry (AID 1862; in the data active = percent of DMSO control GFP below about 86%;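 also: lower values mimic rapamycin by blocking the RPL19A rise seen in DMSO cells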). The note with it: S. cerevisiae RPL19A-GFP strain, flow cytometry fluorescence, 3 h; at 10 µM; stronger effect = lower value.
Assay [2] can be described thus: modulators of MEP2-GFP levels in yeast, primary screen, S. cerevisiae, multiplex flow cytometry (AID 1867;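 active = GFP response, as percent of the DMSO control, above the screen-wide mean plus 3 SD, about 139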;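 also: median GFP channel fluorescence of barcode-gated MEP2-GFP cells measured by flow cytometry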). The note with it: S. cerevisiae MEP2-GFP strain, 3 h, at 10 µM, stronger effect = higher value, 100% means same as DMSO wells.
Assay [3] can be described thus: modulators of CIT2-GFP expression in yeast, primary screen, S. cerevisiae, GFP fusion, multiplex flow cytometry (AID 1870;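 active = percent response above a set limit, the screen-wide mean plus 3 SD, cut at about 130% in these data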;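 also: barcoded CIT2-GFP strain pooled with four other GFP strains with rapamycin as positive control; median GFP fluorescence per well over plate mean of DMSO wells so 100% = DMSO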). The note with it: 3 h, at 10 µM, stronger effect = higher value.
Assay [4] can be described thus: modulators of LAP4-GFP expression in yeast, primary screen, S. cerevisiae, multiplex flow cytometry (AID 1873). The note with it: 3 h, at 10 µM, stronger effect = higher value.
A short description of assay [5]: modulators of AGP1-GFP expression in yeast TOR pathway, primary screen, cell-based, multiplex flow cytometry, S. cerevisiae (AID 1887;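 active = GFP signal above the screen-wide mean plus 3 SD, that is over about 124.5% of the solvent control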;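 also: AGP1-GFP fusion strain of S. cerevisiae within a five-strain barcoded multiplex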). The note with it: 3 h, at 10 µM, stronger effect = higher value.
Assay [6] in a line: inhibitors of CD8+ T cell-vesicle binding, pilot screen, LFA-1/ICAM-1 modulator project, MLPCN validation set, flow cytometry (AID 2523;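 active = response below a set limit, under 55% cells CD8-positive and vesicle-bound, and CD8 cells' 90th-percentile brightness under 279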;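 as to vesicle binding response: mean PE anti-B7-1 fluorescence of CD8+ cells relative to row control; 100% = QL9-loaded vesicles with DMSO vehicle in the same plate row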). To be noted: 2C mouse CD8+ T cells, at 7 µM, stronger effect = lower value; double positive events: measured here: CD8+/vesicle+ event percentage.
Assay [7] deals with Integrin beta-1 (Homo sapiens) + Integrin alpha-4 (Homo sapiens) (UniProt P13612+P05556). Briefly: inhibition of HUTS-21 binding to VLA-4, pilot screen, VLA-4 allosteric modulator project, U937 cells, HUTS-21 mAb, flow cytometry, validation set (AID 2674;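 active = inhibition above 50%, about 3 SD of the validation set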;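 also: antibody binding induced by the VLA-4 ligand LDV present at three times its Kd; 0% = LDV ligand with antibody and no compound and 100% = antibody without LDV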). The note with it: HUTS-21 LIBS mAb binding, at 6.7 µM, stronger effect = higher value, binding induced by LDV ligand.
Integrin beta-1 (Homo sapiens) + Integrin alpha-4 (Homo sapiens), sequence (P05556 whole entry, looked up): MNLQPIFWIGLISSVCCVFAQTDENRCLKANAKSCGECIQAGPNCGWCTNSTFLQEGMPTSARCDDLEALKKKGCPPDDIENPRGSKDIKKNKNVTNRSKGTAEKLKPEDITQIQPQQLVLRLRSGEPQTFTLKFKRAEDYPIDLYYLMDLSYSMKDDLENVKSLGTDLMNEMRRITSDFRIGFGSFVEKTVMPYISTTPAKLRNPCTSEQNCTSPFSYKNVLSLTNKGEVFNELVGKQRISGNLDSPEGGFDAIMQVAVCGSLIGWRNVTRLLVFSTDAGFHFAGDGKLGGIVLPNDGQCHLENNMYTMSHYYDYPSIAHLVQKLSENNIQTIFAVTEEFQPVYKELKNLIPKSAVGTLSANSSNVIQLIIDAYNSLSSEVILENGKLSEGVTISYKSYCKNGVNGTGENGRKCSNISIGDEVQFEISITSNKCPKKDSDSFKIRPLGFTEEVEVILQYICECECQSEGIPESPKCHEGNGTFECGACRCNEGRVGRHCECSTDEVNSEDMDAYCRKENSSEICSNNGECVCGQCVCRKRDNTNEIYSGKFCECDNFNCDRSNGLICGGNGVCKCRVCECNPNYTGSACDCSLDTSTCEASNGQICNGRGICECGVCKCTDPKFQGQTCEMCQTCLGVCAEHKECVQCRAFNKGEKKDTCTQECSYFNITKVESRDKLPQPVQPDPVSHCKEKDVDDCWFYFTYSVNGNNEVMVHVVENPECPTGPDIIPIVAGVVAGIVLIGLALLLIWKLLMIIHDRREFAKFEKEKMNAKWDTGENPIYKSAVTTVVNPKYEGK
Integrin beta-1 (Homo sapiens) + Integrin alpha-4 (Homo sapiens), sequence (P13612 whole entry, looked up): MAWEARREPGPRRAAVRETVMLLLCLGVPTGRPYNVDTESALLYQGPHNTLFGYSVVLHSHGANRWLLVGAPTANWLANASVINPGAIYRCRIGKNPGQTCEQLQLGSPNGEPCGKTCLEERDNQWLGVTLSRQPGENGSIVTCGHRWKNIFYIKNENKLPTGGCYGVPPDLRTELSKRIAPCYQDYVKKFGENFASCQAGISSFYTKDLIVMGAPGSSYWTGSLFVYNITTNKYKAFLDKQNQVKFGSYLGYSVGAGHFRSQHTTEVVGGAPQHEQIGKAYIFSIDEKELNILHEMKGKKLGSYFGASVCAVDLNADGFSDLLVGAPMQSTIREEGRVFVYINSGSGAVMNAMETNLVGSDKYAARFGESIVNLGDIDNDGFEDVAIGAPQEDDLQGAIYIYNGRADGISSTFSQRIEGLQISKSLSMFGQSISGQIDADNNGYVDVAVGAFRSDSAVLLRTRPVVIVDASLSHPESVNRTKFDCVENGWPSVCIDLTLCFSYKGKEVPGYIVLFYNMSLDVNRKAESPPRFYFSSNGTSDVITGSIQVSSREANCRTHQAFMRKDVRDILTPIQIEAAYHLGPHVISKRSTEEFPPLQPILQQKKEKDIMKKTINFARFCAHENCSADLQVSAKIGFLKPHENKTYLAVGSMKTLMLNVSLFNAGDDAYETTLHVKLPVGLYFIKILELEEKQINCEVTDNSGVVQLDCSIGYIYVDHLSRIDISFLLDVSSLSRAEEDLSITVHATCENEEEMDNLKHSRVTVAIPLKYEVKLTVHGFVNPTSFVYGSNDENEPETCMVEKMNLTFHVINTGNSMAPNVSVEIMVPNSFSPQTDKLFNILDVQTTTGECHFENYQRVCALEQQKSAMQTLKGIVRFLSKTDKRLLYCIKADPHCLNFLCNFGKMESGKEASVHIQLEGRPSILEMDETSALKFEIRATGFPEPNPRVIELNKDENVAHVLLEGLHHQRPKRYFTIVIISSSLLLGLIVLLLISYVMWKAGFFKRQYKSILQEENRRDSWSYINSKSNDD
Assay [8] in a line: superoxide lowering in aged yeast cells, pilot screen, validation compound set (AID 2706;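 active = superoxide response below 65% of plate, a cut near 3 SD across the whole screen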;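 also: yeast exposed to compound for one week at 30 degrees C before staining; 100% = mean of all compound wells on the same plate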). To be noted: S. cerevisiae aging, superoxide DHE fluorescence; at 10 µM, stronger effect = lower value.
In assay [9] the target is Beta-adrenergic receptor kinase 1 (Homo sapiens) (UniProt P25098). Briefly: GRK2 binders displacing RNA aptamer, biochemical, validation, human GRK2, bead flow cytometry (AID 488806;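 active = aptamer binding inhibition above 30%, about 3 SD of noise from non-fluorescent compounds; inactive = inhibition at or below 30%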). The note with it: bead-bound GRK2, FAM-aptamer displacement, at 10 µM, stronger effect = higher value.
Beta-adrenergic receptor kinase 1 (Homo sapiens), sequence (P25098 whole entry, looked up): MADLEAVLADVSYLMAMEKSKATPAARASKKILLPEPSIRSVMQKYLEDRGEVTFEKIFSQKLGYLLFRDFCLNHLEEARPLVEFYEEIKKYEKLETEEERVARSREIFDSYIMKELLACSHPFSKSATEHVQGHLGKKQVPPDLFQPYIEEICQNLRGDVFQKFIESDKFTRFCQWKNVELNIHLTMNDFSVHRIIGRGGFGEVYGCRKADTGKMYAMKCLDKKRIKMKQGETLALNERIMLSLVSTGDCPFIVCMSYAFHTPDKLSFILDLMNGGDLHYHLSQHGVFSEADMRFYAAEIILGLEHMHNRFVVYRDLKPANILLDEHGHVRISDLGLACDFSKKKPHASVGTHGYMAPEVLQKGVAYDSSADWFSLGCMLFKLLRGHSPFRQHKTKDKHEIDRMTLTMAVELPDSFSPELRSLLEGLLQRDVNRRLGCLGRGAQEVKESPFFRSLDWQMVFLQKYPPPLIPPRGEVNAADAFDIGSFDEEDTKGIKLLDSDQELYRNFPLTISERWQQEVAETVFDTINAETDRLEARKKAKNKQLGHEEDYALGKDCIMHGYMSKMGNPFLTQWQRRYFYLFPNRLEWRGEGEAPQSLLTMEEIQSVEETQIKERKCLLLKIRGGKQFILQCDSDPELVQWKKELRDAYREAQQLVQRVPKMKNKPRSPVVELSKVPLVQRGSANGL
Assay [10] deals with AP-2 complex subunit beta (Homo sapiens) (UniProt P63010). Briefly: inhibitors of arrestin peptide binding to AP2, pilot screen, biochemical, validation set, GST-AP2 beads, flow cytometry (AID 504541;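 active = inhibition above 54%, about 3 SD of non-fluorescent compounds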;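 also: AP2 carries R879A mutation and is captured from E. coli lysate; bead-bound FITC arrestin peptide fluorescence measuring arrestin peptide binding to AP2; 0% = DMSO wells and 100% = excess unlabeled arrestin peptide control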). To be noted: FITC arrestin peptide, at 10 µM, stronger effect = higher value, AP2 beta2 appendage fragment, R879A mutant.
AP-2 complex subunit beta (Homo sapiens), sequence (P63010 whole entry, looked up, the tested form may be a part, one chain of several): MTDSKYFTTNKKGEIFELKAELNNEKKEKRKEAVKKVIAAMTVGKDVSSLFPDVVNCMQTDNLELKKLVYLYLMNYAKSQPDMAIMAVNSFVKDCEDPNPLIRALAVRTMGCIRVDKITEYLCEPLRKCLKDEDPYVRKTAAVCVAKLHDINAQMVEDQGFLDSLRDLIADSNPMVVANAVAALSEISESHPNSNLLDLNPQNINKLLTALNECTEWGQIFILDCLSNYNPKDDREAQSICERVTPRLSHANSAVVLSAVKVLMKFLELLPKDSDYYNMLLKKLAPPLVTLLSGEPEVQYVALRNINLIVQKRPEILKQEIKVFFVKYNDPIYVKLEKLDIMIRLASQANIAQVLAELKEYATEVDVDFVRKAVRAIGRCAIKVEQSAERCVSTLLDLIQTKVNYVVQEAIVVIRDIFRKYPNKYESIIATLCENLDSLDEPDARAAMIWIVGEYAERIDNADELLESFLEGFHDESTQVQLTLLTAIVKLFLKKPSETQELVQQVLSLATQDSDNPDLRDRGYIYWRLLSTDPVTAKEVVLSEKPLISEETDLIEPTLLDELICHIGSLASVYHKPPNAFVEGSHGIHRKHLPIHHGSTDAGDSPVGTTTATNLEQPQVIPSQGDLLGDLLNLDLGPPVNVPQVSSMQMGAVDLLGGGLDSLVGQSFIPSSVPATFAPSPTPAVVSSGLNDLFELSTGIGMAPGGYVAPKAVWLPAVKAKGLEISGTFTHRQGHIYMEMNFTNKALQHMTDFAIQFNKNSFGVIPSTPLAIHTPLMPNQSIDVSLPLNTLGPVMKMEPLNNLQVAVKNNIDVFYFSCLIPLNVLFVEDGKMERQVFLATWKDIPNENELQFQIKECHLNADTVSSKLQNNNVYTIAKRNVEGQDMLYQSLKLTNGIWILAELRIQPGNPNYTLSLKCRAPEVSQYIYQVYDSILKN
A short description of assay [11]: yeast V-ATPase proton transport modulators, S. cerevisiae, pHLuorin, HTS validation (AID 504600; in the data active = response above about 15%;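 also: plate controls were DMSO for no effect and reference compound for full effect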). To be noted: S. cerevisiae pHLuorin cytosolic pH, at 10 µM, stronger effect = higher value.
Assay [12] has as its system anti-desmoglein-3 scFv antibody binding to human DSG3. Briefly: inhibitors of anti-DSG3 scFv binding to DSG3, pilot screen, biochemical, validation compound set, bead-based, flow cytometry (AID 588368;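 active = binding below the plate cutoff, the plate median minus 3 SD, with a reading above zero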;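 also: signal is the median channel fluorescence of bead-bound GFP antibody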). To be noted: Protein G beads, DSG3-Fc, scFv-GFP binding, at 10 µM, stronger effect = lower value.
The nature of assay [13]: inhibitors of fungal efflux pumps CDR1, CDR2, MDR1, pilot screen, validation compound set, multiplex, phenotypic (AID 588506;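 active = efflux inhibition above 0.42, the validation set average plus 4 SD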;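 also: Nile Red retained in cells so higher fluorescence means more efflux inhibition; 0 = negative control wells and 1 = enniatin B 25 µM full block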). To be noted: S. cerevisiae pump-expressing triplex, Nile Red efflux flow cytometry; at 10 µM; stronger effect = higher value; the pumps come from Candida albicans.
The target of assay [14] is ATP-binding cassette sub-family B member 6 (Homo sapiens) (UniProt Q9NP58). Briefly: ABCB6 transporter inhibitors, pilot screen, K562-ABCB6 cells, flow cytometry, validation set (AID 588550;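 active = inhibition above the screen-wide mean plus 3 SD, about 51%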;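 also: 0% = DMSO wells and 100% = benzethonium chloride 70 µM positive control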). The note with it: K562-ABCB6 porphyrin accumulation, 1 h, at 10 µM, stronger effect = higher value.
ATP-binding cassette sub-family B member 6 (Homo sapiens), sequence (Q9NP58 whole entry, looked up): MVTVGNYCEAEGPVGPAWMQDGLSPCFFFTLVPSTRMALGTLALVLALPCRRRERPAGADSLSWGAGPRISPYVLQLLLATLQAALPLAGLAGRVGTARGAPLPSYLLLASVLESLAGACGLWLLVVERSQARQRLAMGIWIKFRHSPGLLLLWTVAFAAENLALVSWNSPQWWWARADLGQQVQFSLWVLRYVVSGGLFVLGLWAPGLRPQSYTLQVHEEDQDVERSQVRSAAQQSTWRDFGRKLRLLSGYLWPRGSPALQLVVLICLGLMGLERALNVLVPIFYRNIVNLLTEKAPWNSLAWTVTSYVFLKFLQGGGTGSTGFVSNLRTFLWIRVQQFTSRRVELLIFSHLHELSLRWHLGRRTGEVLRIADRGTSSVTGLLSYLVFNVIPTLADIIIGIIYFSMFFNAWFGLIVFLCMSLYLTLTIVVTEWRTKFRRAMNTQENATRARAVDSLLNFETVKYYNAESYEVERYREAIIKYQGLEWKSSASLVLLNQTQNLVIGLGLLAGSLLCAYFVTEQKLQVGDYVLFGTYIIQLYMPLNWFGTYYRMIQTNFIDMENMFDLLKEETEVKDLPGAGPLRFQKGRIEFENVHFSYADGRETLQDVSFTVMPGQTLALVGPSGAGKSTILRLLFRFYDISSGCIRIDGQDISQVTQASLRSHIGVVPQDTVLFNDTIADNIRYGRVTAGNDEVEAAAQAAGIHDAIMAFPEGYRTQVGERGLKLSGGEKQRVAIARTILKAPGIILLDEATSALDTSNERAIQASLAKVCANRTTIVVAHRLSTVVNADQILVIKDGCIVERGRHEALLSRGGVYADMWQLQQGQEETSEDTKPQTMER
Assay [15] can be described thus: promoters of myeloid differentiation in arrested cells, primary screen, cell-based, GFP/MAC1 double positive, flow cytometry, validation set (AID 588685;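 active = differentiation response of at least 50%, scaled between solvent and reference control, from cells with both markers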;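 also: compound exposure lasts four days before antibody staining and flow analysis; 0% = DMSO wells and 100% = 5 µM fulvestrant positive control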). To be noted: ER-HoxA9 marrow cells, stronger effect = higher value, normalized: vehicle 0, fulvestrant 100.
Assay [16] addresses Beta-2 adrenergic receptor (Homo sapiens) (UniProt P07550). Briefly: beta2AR agonists driving receptor internalization, pilot screen, cell-based, FAP fluorogen, flow cytometry, validation set (AID 504459;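 active = percent response above 42, roughly 3 SD of non-fluorescent test compounds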;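 also: agonist-driven loss of surface beta2AR via internalization measured by FAP dye flow cytometry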). The note with it: Am2.2-beta2AR cells, FAP surface receptor flow cytometry; at 10 µM; stronger effect = higher value.

Beta-2 adrenergic receptor (Homo sapiens), sequence (P07550 whole entry, looked up): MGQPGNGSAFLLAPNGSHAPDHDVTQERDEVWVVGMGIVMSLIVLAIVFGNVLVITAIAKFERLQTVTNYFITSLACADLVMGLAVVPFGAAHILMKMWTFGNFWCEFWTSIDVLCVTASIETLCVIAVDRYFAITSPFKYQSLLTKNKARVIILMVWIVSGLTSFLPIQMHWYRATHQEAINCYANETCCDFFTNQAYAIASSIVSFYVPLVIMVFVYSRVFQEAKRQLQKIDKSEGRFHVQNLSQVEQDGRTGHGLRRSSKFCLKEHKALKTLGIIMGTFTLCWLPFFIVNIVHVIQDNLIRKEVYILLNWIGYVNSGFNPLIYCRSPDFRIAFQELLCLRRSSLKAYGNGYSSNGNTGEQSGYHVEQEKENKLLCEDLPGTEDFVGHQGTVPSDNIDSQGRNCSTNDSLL

As for `COc1ccccc1C(=O)c1cc2ccc(O)cc2oc1=O`, the percent of DMSO control GFP in assay [1] is 103% (inactive). Also, the values for the GFP response vs DMSO in assay [2] and in assay [4] were 110% (inactive) and 100% (inactive), respectively. The percent response of DMSO control in [3] was 105% (inactive). The GFP response, % of DMSO in [5] was 100% (inactive). In [6], the double positive events was 57.1%. For the same molecule, in assay [6], the vesicle binding response was 147% (inactive). The results for the inhibition in [7], in assay [10] and in assay [14] were 12.8% (inactive), -2.87% (inactive) and -208% (inactive), respectively. Besides, in [8], the superoxide response (% of plate) was 99.2% (inactive). For the same molecule, in assay [9], the aptamer binding inhibition is 1% (inactive). Moreover, the response in [11] was 5.05% (inactive). The binding (% of control) in assay [12] is 104% (inactive). For the same molecule, the efflux inhibition (fraction of control) in assay [13] was 0.03 (inactive). For the same molecule, the differentiation response in assay [15] was -14.7% (inactive).

On to `O=C1CCCN1CCCn1cnc2c([nH]c3ccc(F)cc32)c1=O`, for which the percent of DMSO control GFP in [1] is 105% (inactive). Further, the GFP response vs DMSO in [2] was 104% (inactive); in assay [4] it was 89.3% (inactive). Besides, the percent response of DMSO control in assay [3] is 101% (inactive). Besides, in assay [5], the GFP response, % of DMSO was 101% (inactive). The molecule further registered a double positive events in assay [6] of 57.6%. Moreover, the vesicle binding response in assay [6] was 124% (inactive). For the same molecule, the inhibition in [7] is 10.9% (inactive); in assay [10] it was -10.6% (inactive); in [14], 10% (inactive). In [8], the superoxide response (% of plate) was 114% (inactive). The aptamer binding inhibition in [9] was -1% (inactive). Besides, the response in assay [11] was 1.63% (inactive). For the same molecule, the binding (% of control) in assay [12] was 100% (inactive). The efflux inhibition (fraction of control) in assay [13] is -0.28 (inactive). In addition, the differentiation response in assay [15] was -27.6% (inactive).

With `CC(C(=O)O)c1ccc(N2Cc3ccccc3C2=O)cc1` (stereo not given), the percent of DMSO control GFP in [1] is 98.4% (inactive). The GFP response vs DMSO is 103% (inactive) in assay [2] and 119% (inactive) in [4]. The percent response of DMSO control in [3] was 93.9% (inactive). For the same molecule, the GFP response, % of DMSO in assay [5] was 90.4% (inactive). The molecule also had a double positive events in [6] of 62.1%. For the same molecule, the vesicle binding response in assay [6] is 2350% (inactive). The inhibition was -7.47% (inactive) in assay [7] and 1% (inactive) in assay [14]. The superoxide response (% of plate) in [8] is 112% (inactive). The aptamer binding inhibition in [9] was -4% (inactive). The response in [16] was 3.47% (inactive); in assay [11], 0.33% (inactive). Besides, the binding (% of control) in [12] was 107% (inactive). The efflux inhibition (fraction of control) in assay [13] was -0.41 (inactive). Moreover, the differentiation response in assay [15] was -1.12% (inactive).

Regarding `COC(=O)c1cc(OC)c(OC)c(OC)c1[N+](=O)[O-]`, in assay [1], the percent of DMSO control GFP was 103% (inactive). For the same molecule, the GFP response vs DMSO in assay [2] was 97.9% (inactive); in [4], 108% (inactive). Besides, the percent response of DMSO control in assay [3] is 107% (inactive). For the same molecule, the GFP response, % of DMSO in assay [5] is 105% (inactive). In assay [6], the double positive events is 58.1%. In addition, the vesicle binding response in [6] was 186% (inactive). For the same molecule, the results for the inhibition in [7], in assay [10] and in [14] were -0.24% (inactive), -11.6% (inactive) and 3% (inactive), respectively. Besides, the superoxide response (% of plate) in assay [8] is 107% (inactive). Moreover, in assay [9], the aptamer binding inhibition was 4% (inactive). Also, the response in assay [11] was 39.5% (active). In addition, in assay [12], the binding (% of control) is 99% (inactive). Further, in assay [13], the efflux inhibition (fraction of control) was 0.14 (inactive). The differentiation response in assay [15] was -21.2% (inactive).

With `CN(C)c1ccc(O)c2c1CC1CC3[C@@H](N(C)C)C(=O)C(C(N)=O)=C(O)[C@]3(O)C(=O)C1=C2O` (stereo not given in full), in assay [1], the percent of DMSO control GFP is 100% (inactive). In addition, the GFP response vs DMSO was 101% (inactive) in assay [2] and 93.7% (inactive) in assay [4]. Further, in assay [3], the percent response of DMSO control was 97.6% (inactive). The GFP response, % of DMSO in assay [5] is 93% (inactive). In assay [6], this molecule registered a double positive events of 63%. In addition, the vesicle binding response in assay [6] is 162% (inactive). Also, the inhibition in assay [7] was 4.27% (inactive); in assay [10], 6.63% (inactive); in [14] it was 6% (inactive). In addition, the superoxide response (% of plate) in assay [8] is 99.5% (inactive). Also, in [9], the aptamer binding inhibition was 29% (inactive). In addition, the response in assay [16] is 1.7% (inactive); in [11] it was -2.16% (inactive). Also, the binding (% of control) in assay [12] was 93.6% (inactive). Further, the differentiation response in assay [15] was -3.11% (inactive).
